About 460 (31%) of roughly 1,500 compounds were called active. Not shown: some 1% with an inconclusive outcome.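 How the source made its calls: active means curve reaches 40% activation over neutral controls at an AC40 no higher than the top valid tested concentration; inconclusive means no clear call, values can overlap the other calls; inactive means signal moving opposite to the expected increase, and the rest.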 Only a sample is shown. Results with a measured potency or affinity are listed apart.
Assay: activators of glucose-dependent insulin secretion, dose response, cell-based, INS-1E, Gaussia luciferase, luminescence, cherry-pick, set 2 (AID 977607);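 further: 0% = median of the plate neutral control wells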
Conditions: INS-1E GLuc insulin secretion reporter, 2-3 h, stronger effect = higher value; at 35 µM, 100% = signal doubled over neutral wells unless noted

Max activation, inactive:
COc1ccnc(N2CCN(c3cccc(C(F)(F)F)c3)CC2)c1C#N 81.3%
CN(C)CCCN(C(=O)c1ccco1)c1nc2c(F)cccc2s1 -22.6% [at 0.015 µM, 100% = signal doubled over neutral wells]
CCOc1ccc2ccc(OCC)c(/C=N/n3cnnc3)c2c1 -33.7%
Cc1cc2cc(C#N)c(N3CCOCC3)nc2cc1Cl -10.5% [at 0.015 µM, 100% = signal doubled over neutral wells]
O=C1CC(=O)Nc2cc(S(=O)(=O)NCc3cccs3)ccc2N1 -18.8% [at 0.0016 µM, 100% = signal doubled over neutral wells]
COc1ccc(CCNc2ccncn2)cc1OC -13.5% [at 0.0016 µM, 100% = signal doubled over neutral wells]
COc1ccc(CCNC(=O)C(=O)NN=C2CCCCCCC2)cc1OC -11.7% [at 0.005 µM, 100% = signal doubled over neutral wells]
COc1ccc(CCNS(=O)(=O)c2ccc(Cl)s2)cc1OC 28.1%
COc1ccc(CCN=C(N)NS(=O)(=O)c2ccc(C)c(C)c2)cc1OC 23.8% [at 0.0016 µM, 100% = signal doubled over neutral wells]
CCOC(=O)c1c(S(=O)(=O)NCCc2ccc(OC)c(OC)c2)c(C)n(C)c1C -18.5% [at 0.135 µM, 100% = signal doubled over neutral wells]
COc1ccc(CCN(C)C(=O)CCNS(=O)(=O)c2ccccc2C(F)(F)F)cc1OC -10.8% [at 0.135 µM, 100% = signal doubled over neutral wells]
Cc1ccc(NC(=O)[C@@H](Cc2ccccc2)NC(=O)[C@H]2O[C@@H](n3ccc(=O)[nH]c3=O)[C@H](O)[C@@H]2O)cc1C -17.1% [at 0.015 µM, 100% = signal doubled over neutral wells]
COc1ccc(NC(=O)C2CCCN2S(=O)(=O)c2ccc3c(c2)CC(C)N3C(C)=O)cc1OC (stereo not given) -19.4% [at 0.005 µM, 100% = signal doubled over neutral wells]
COc1cccc(NC(=O)CN(C)C(=O)Cn2[nH]c(=O)c3ccccc3c2=O)c1 -27.7% [at 1.2 µM, 100% = signal doubled over neutral wells]
COc1cc2c(cc1OC)C(CSc1ccccc1C(=O)O)=NC(C)(C)C2 30.8%
O=C(NCC1(O)CCCCC1)C1CCC(=O)N(Cc2ccccc2F)C1 (stereo not given) -16.4%
CCOC(=O)c1sc(NC(C)=O)nc1-c1ccccc1 -16.3% [at 0.046 µM, 100% = signal doubled over neutral wells]
CN(C(=O)COC(=O)c1cccs1)c1ccccc1 -16.8% [at 0.0016 µM, 100% = signal doubled over neutral wells]
O=C(Nc1cccnc1)c1cnn2c(C(F)F)cc(C3CC3)nc12 30.2% [at 11 µM, 100% = signal doubled over neutral wells]
Cc1cc(C(F)F)n2ncc(C(=O)NCc3ccc(F)cc3)c2n1 -18% [at 1.2 µM, 100% = signal doubled over neutral wells]
COc1ccc(-c2cc(NC=O)c3ncc(-c4ccc(OC)c(OC)c4)n3c2)cc1 90% [at 3.8 µM, 100% = signal doubled over neutral wells]
CC(=O)Nc1cc(-c2ccc(N3CCN(C)CC3)cc2)cn2c(-c3cccc(C(=O)N(C)C)c3)cnc12 -24% [at 0.046 µM, 100% = signal doubled over neutral wells]
COc1ccc(CNC(=O)CN2C(=O)NC3(CCCCCC3)C2=O)cc1 -13.8% [at 0.005 µM, 100% = signal doubled over neutral wells]
CCC(O)c1nc2ccccc2n1CCc1ccccc1 (stereo not given) -18.7% [at 0.005 µM, 100% = signal doubled over neutral wells]
CC1Cc2ccccc2N1C(=S)NC(=O)c1cccc(Br)c1 (stereo not given) -15.5% [at 0.005 µM, 100% = signal doubled over neutral wells]
CCOC(=O)c1nc2nc(-c3cccs3)cc(C(F)(F)F)n2n1 -16% [at 0.135 µM, 100% = signal doubled over neutral wells]
Cc1c(Cc2ccccc2)sc(NC(=O)C(C)(C)C)c1C(N)=O -18.8% [at 0.015 µM, 100% = signal doubled over neutral wells]
COc1ccc(/C(C)=N/Nc2ccc(C(=O)O)cc2)cc1OC 24.3%
COc1ccc(C(=O)/C=C2\NCCc3cc(OC)c(OC)cc32)cc1OC 24%
C=CCN1C(=O)c2n[nH]c(COC)c2C1c1ccc(F)cc1 (stereo not given) -25.3% [at 0.015 µM, 100% = signal doubled over neutral wells]
Cc1cc(=O)oc2c3c(cc(OCC(=O)NC(C)C)c12)OC(C)(C)CC3 34% [at 0.42 µM, 100% = signal doubled over neutral wells]
CC(=O)Nc1ccc(-c2ccnc3c2CC(C)(C(=O)Nc2cccc(OC(F)(F)F)c2)O3)cc1 (stereo not given) -44.4%
Nn1c(-c2ccccc2)cc(-c2ccccc2)cc1=O 27.3%
CNc1nc(OCC#N)nc(N2CCCCC2)n1 25%
COc1ccc(C(=O)N2CCc3cc(OC)c(OC)cc3C2c2ccc(OC)c(OC)c2)cc1OC (stereo not given) 24.4% [at 0.005 µM, 100% = signal doubled over neutral wells]
COc1cc2c(cc1OC)CN(C(=O)Cc1ccccc1)CC2 -21.2%
Cc1ccccc1SC1CCN(C(=O)C2CCC(=O)N(C3CC3)C2)CC1 (stereo not given) -25.3%
CCOc1ccc(OCCC(=O)N(CC)CC(=O)NCc2cccs2)cc1 -21% [at 11 µM, 100% = signal doubled over neutral wells]
O=C(CC(NC(=O)c1ccccc1)c1ccccc1)Nc1cccc2ccccc12 (stereo not given) -27.5%
Nc1[nH]c(C(=O)c2ccccc2)c(-c2c(F)cccc2F)c1C(=O)c1ccc(Cl)c(Cl)c1 53.9%
C#Cc1cccc(-n2nnc(C(=O)OC)c2-c2ccccc2)c1 -13.8% [at 0.42 µM, 100% = signal doubled over neutral wells]
COC(=O)C1=C(C)NC(=S)NC1c1ccc(OC)cc1 (stereo not given) -18.4% [at 0.135 µM, 100% = signal doubled over neutral wells]
COc1ccc(CCC(=O)NC2CCC(C)CC2)cc1 (stereo not given) -13.6% [at 0.135 µM, 100% = signal doubled over neutral wells]
c1ccc2c(NCC3CCCO3)nc(N3CCCCC3)nc2c1 (stereo not given) -16.1% [at 3.8 µM, 100% = signal doubled over neutral wells]
CC1=CC(c2ccccc2)n2nc(NC(=O)CCC(=O)O)nc2N1 (stereo not given) -12.8% [at 1.2 µM, 100% = signal doubled over neutral wells]
CC(=O)c1ccc(OCC(=O)N(C2CCCCC2)C2CCS(=O)(=O)C2)cc1 (stereo not given) -11% [at 0.0016 µM, 100% = signal doubled over neutral wells]
CCN(Cc1ccccc1)S(=O)(=O)c1ccc(C(=O)Nc2nnc(C)o2)cc1 39.3% [at 3.8 µM, 100% = signal doubled over neutral wells]
CN(C)CCCN(C(=O)CCOc1ccccc1)c1nc2ccc(F)cc2s1 -14.1% [at 0.015 µM, 100% = signal doubled over neutral wells]
COc1cc2c(cc1OC)CN(C(=O)CNS(=O)(=O)c1ccc(C)c(C)c1)CC2 13.4% [at 11 µM, 100% = signal doubled over neutral wells]
COc1ccccc1-c1cnc2c(c1)C(=O)N([C@H](C)CO)C[C@@H](C)[C@@H](CN(C)C(C)=O)O2 35.5% [at 0.015 µM, 100% = signal doubled over neutral wells]
O=C(NC1CCCCC1)c1cccnc1Sc1ccccc1 -28.1% [at 0.015 µM, 100% = signal doubled over neutral wells]
CCCCc1nc(NCCN)c(C#N)c2c1CSC(C)(C)C2 -17.6% [at 0.046 µM, 100% = signal doubled over neutral wells]
O=C(NC(=S)NCC1CCCO1)c1ccc(Cl)cc1Cl (stereo not given) -19.4% [at 0.005 µM, 100% = signal doubled over neutral wells]
O=C(Nc1ccc(Br)cc1)c1cc2ccccn2n1 -31.1% [at 0.42 µM, 100% = signal doubled over neutral wells]
O=C(OCc1c(-c2ccccc2)ncc2ccccc12)c1cccs1 -36.4% [at 11 µM, 100% = signal doubled over neutral wells]
